Screens deposited in PubChem by National Center for Advancing Translational Sciences (NCATS).
Shown are actives, neighbours in structure and some others; about 19% of the full set was active somewhere.
DT40 TDP1 CPT – growth inhibition of DT40 Tdp1-/-;hTDP1 cells with camptothecin (screen for TDP1 inhibitors) | chicken DT40 Tdp1-/-;hTDP1 cells + 20 nM CPT, ATP luminescence, 48 h | Potency, µM (highest dose often 46.2 µM), inactives show top-dose activity change, negative = growth inhibition, usual class: inhibitors | 420,000 tested, 12% active | AID 686979; note: nearly all actives have a fitted effect of over 55% in size
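Chicken DT40 Tdp1-/- cells stably complemented with human TDP1 were seeded at 400 cells/well in medium containing 20 nM camptothecin, exposed to pin-transferred compounds, and grown at 37 °C for at least 48 hr. Viability was read as ATP luminescence.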
HT1080 IDH1KD tx – toxicity to HT-1080 IDH1 knockdown cells (counter line); HT-1080 IDH1 knockdown viability, ATP luminescence, 48 h; Potency, µM (highest dose often 46.1 µM), inactives show top-dose activity, negative = toxicity, hits mostly cytotoxic; 360,000 tested, 2% active; AID 686971;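 note: 0% = DMSO wells and -100% = cell-free medium wells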
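Assay cells: HT-1080 with IDH1 knockdown, 750 per well, RPMI/5% FBS. Exposure: 48 h at 37 °C following 2 h pre-incubation. Read: CellTiter-Glo luminescence; fitted concentration-response, curve class assigned.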
TDP1 cell noCPT – qHTS for Inhibitors of human tyrosyl-DNA phosphodiesterase 1 (TDP1): qHTS in cells in absence of CPT; AID 686978, 2013; DT40 Tdp1-/- hTDP1 cells, no CPT, ATP luminescence, 48 h; 420,000 tested, 15% active; Potency, µM (top dose mostly 46.2 µM), without a hit: at the top dose activity change, negative = growth inhibition, actives largely listed as inhibitors; note: nearly all actives have a fitted effect of over 55% in size
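Cells were dispensed at 400 per well, compounds added by pin tool, plates incubated ≥48 hr at 37 °C, then CellTiter-Glo added for 30 min at room temperature before luminescence reading. Line: DT40 Tdp1-/- complemented with hTDP1; camptothecin omitted.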
KB-V1 cytotox – kills drug-selected multidrug resistant KB-V1 cells | AID 1347076 | Potency, µM (highest dose often 46.1 µM), usual class: cytotoxic | KB-V1 MDR cells viability, CellTiter-Glo, 72 h | 400,000 tested, 3.4% active; note: nearly all actives have a fitted effect of over 60% in size
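KB-V1 cells (P-gp-expressing MDR subline of KB-3-1) in phenol-red-free DMEM with 10% FBS were exposed to library compounds over a concentration series for 72 h at 37 degrees C. Viability read by CellTiter-Glo luminescence; concentration-effect curves fitted after normalization.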
HT1080NT lethal – kills 2HG-producing HT-1080-NT fibrosarcoma cells; HT-1080-NT fibrosarcoma viability, CellTiter-Glo ATP luminescence, 48 h; Potency, µM (titrated, usually from 46.1 µM), for the others: top-dose activity, negative = less viability, usual class: cytotoxic; 360,000 tested, 1.6% active;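 note: NT is the 2HG producing partner of a matched IDH1 knockdown line; 0% = DMSO-treated cells and -100% = media-only wells without cells; nearly all actives have a fitted effect of over 55% in size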
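Fibrosarcoma NT cells, 750 per well in 5% FBS RPMI, were exposed to compound for 48 hours. Viability: CellTiter-Glo luminescence.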
KB-3-1 tox – kills parental KB-3-1 adenocarcinoma cells; 400,000 tested, 1.4% active; AID 1347075; KB-3-1 viability, CellTiter-Glo ATP luminescence, 72 h; Potency, µM (series often up to 46.1 µM), most hits filed as cytotoxic; note: nearly all actives have a fitted effect of over 60% in size
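Using CellTiter-Glo luminescence, growth of non-resistant KB-3-1 adenocarcinoma cells is assessed 72 h after pin-tool compound addition at 37 °C. Normalized responses across the concentration series yield fitted curves.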
Active calls of the source: *; i = inactive; ? = inconclusive; · = no result given; ! = a repeat was not active; [ ] = remark or other dose. Calls come from the whole dose curve; as a rule, active = well fitted curve in the direction sought with a large enough effect; inconclusive = small, poorly fitted or top-dose-only effect, or another doubt; inactive = no such curve, though single readings can be large; an effect the other way counts as inactive or inconclusive. Unless noted, % is set by controls: 0 for no effect and ±100 for the full control effect; potency is the fitted concentration of half-maximal effect.

SMILES	DT40 TDP1 CPT	HT1080 IDH1KD tx	TDP1 cell noCPT	KB-V1 cytotox	HT1080NT lethal	KB-3-1 tox
Cc1cccn2c(=O)cc(COc3cccc(NC(=O)COc4ccc(F)cc4)c3)nc12	?	·	8.2µM*	·	·	·
CN1C2CCC1C(C(=O)O)C(O)C2 (stereo not given)	-22%	11%	-11%	i	7%	i
COC[C@]12CN(C=O)C3C4C(OC)C1[C@@]3(C1CC3(O)C(OC)C(O)C4(OC(C)=O)C1C3OC(=O)c1ccccc1)[C@@H](OC)CC2O (stereo not given in full)	19%	·	28%	·	·	·
CN(C)[C@@H]1C(=O)C(C(N)=O)=C(O)[C@@]2(O)C(=O)C3=C(O)c4c(O)cccc4[C@@](C)(O)[C@H]3[C@H](O)[C@@H]12	7.3µM*!	1%	5.8µM*!	i	29%	i
Cc1cccc(NC(=O)C2CCCN(S(=O)(=O)c3ccc4c(c3)oc(=O)n4C)C2)c1 (stereo not given)	?	-14%	?	i	16%	i
CCN(CC)c1ccc(N=Cc2c(O)n(Cc3ccccc3)c(=O)[nH]c2=O)cc1	16µM*	-15%	9.2µM*	?	-2%	i
Cn1c(O)c(C(=Nc2ccc(F)cc2)c2ccccc2Cl)c(=O)n(C)c1=O	?	-6%	7.3µM*	i	-10%	i
CSc1nc(Cl)c(Br)c(N2CC2)n1	-22%	5%	-19%	i	17%	i
Nc1c(C(=O)OC2CCCCC2)c2nc3ccccc3nc2n1CC1CCCO1 (stereo not given)	?	-15%	16µM*	?	-21%	?
Cc1ccc2c(c1)C1CN(C)CCC1N2C(=O)c1ccco1 (stereo not given)	-18%	?	-8%	?	0%	i
C=CC[C@]1(O)CC[C@H]2[C@@H]3CCC4=CC(=O)CCC4=C3C=C[C@@]21C	13µM*	·	7.5µM*	·	·	·
CCOC(=O)C(O)(c1ccc(NC(=S)NC(=O)c2ccc(Cl)cc2Cl)c(C)c1)C(F)(F)F (stereo not given)	?	23µM*	12µM*	?	16µM*	?
O=c1[nH]c(=S)n(CCC2=CCCCC2)c(O)c1C=NC1CCN(Cc2ccccc2)CC1	21µM*	-4%	?	5.8µM*	-5%	?
Cc1ccc(Cl)cc1N1CCN(C(=O)c2cn(CC(C)C)c(=O)c3c2c2ccccc2n3C)CC1	6.5µM*	·	4.6µM*	i	·	i
CCCCCCNc1nc(OC)nc(N2CC3CC(C2)c2cccc(=O)n2C3)n1 (stereo not given)	?	-2%	?	i	-2%	i
CCCCC(=O)OCC(=O)C1(O)Cc2c(O)c3c(c(O)c2C(OC2CC(NC(=O)C(F)(F)F)C(O)C(C)O2)C1)C(=O)c1c(OC)cccc1C3=O (stereo not given)	1.2µM*	8.2µM*	2.1µM*	i	23µM*	?
CCOC(=O)CC(SP(=S)(OC)OC)C(=O)OCC (stereo not given)	0.022µM*!	·	4.3µM*!	·	·	·
CCOP(=O)(OCC)C(Nc1cc(Cl)cc(Cl)c1)c1cccc(O)c1 (stereo not given)	?	-12%	?	i	-3%	i
Cn1ncc(Cl)c1C(=O)N1CCC2(CC1)OCCO2	-3%	0%	11%	i	0%	i
O=C(Nc1cccc(F)c1)N1CC2(CCN(C(=O)Oc3ccccc3)CC2)C1	9%	·	?	·	·	·
O=C(NCc1ccc2c(c1)CCN2C(=O)c1ccccc1)Nc1cccc(C(F)(F)F)c1	15µM*	·	?	·	·	·
ClCCN(CCCl)c1ccc(C=NNc2ncccn2)cc1	4.6µM*	-20%	5.2µM*	i	-17%	i
CCn1c(CN2CCN(C)CC2)nc2ccccc21	-2%	·	-2%	i	·	i
CCC1(CCO)C(=O)NC(=S)NC1=O	8%	24%	-5%	i	-3%	i
CN(C)C(=O)Oc1ccc(-c2cn3cc(C(F)(F)F)ccc3n2)cc1	3%	23%	-15%	i	3%	i
SMILES	DT40 TDP1 CPT	HT1080 IDH1KD tx	TDP1 cell noCPT	KB-V1 cytotox	HT1080NT lethal	KB-3-1 tox
N#CC(C#N)=NNc1ccc([N+](=O)[O-])cc1	21µM*	16µM*	23µM*	i	21µM*	i
CC(=O)OC[C@]12C[C@H](OC(=O)CC(C)C)C(C)=C[C@H]1O[C@H]1[C@H](O)[C@@H](OC(C)=O)[C@@]2(C)[C@]12CO2	0.012µM*	·	0.0092µM*	·	·	·
O=C(CSc1nc(-c2ccccc2)c(-c2ccccc2)[nH]1)Nc1nccs1	?	?	?	i	?	i
Cc1cc(C)c2c(ccc3cccc[n+]32)c1	?	?	21µM*	?	?	?
COC(C/C=C/C=C/CC/C=C\CC(C)/C=C\C(=C/C(=O)O)CC(=O)O)/C(C)=C\C=C(/C)C(=O)O (stereo not given)	14%[4.12 µM]	·	13%[4.12 µM]	·	·	·
CCCc1cc(=O)oc2cc(OCC(=O)N3CCC(C(=O)O)(c4ccccc4)CC3)ccc12	-4%	6%	2%	i	-1%	i
C[C@@H](N)[C@@H](O)c1ccccc1	-6%[21.1 µM]	·	-2%[21.1 µM]	·	·	·
CN1C[C@H](C(=O)N[C@@]2(C)O[C@@]3(O)C4CCCN4C(=O)C(Cc4ccccc4)N3C2=O)C[C@H]2c3cccc4[nH]cc(c34)C[C@H]21 (stereo not given in full)	12%	·	-15%	·	·	·
Cc1cc(C)cc(OCC(=O)Nc2ccc(-c3nc4ccccc4s3)cc2)c1	10µM*	·	9.2µM*	i	·	i
Cc1ccc(C2CC3CCC(C2)N3Cc2ccccc2F)cc1 (stereo not given)	?	15µM*	?	?	?	?
CC(=NNC(=S)N1CC2CCC(CC2)C1)c1nccs1	0.021µM*	?	0.026µM*	?	-29%	?
Cc1ccccc1-c1nc(CS(=O)CC(=O)N2CCC3(CC2)OCCO3)c(C)o1 (stereo not given)	-1%	16%	-1%	13µM*	1%	i
